The nature of this test: HT29 colon tumor cell growth inhibition, primary screen, imaging, high content imaging, 24 h, CellTiter-Glo (AID 770).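 For condensed nuclei: share of cells whose nuclear area falls below control median minus 1.5 SD.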 To be noted: HT29 cell number by imaging, at 10 µM, stronger effect = higher value; for condensed nuclei: measured here: percent cells with condensed nuclei.
The mark [1] stands for this setting: measured here: ATP CellTiter-Glo viability.

Screen size: about 3,300 compounds; fewer than 10 were called active.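 Rule for the calls: active = growth inhibition above 90% in viable cell count at a single dose; inactive = growth inhibition below 90%.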 The list is a sample of the results.

`Cc1c2ccncc2c(C)c2c1[nH]c1ccccc12`: the growth inhibition is 95.1% (active) and the condensed nuclei was 18.1%. The growth inhibition under setting [1] worked out at 46.4%.

As to `CCCCCCn1c(O)c(C=NC2CCN(Cc3ccccc3)CC2)c(=O)[nH]c1=O`, the growth inhibition is 3.03% (inactive) and the condensed nuclei worked out at 1.13%. Further, the growth inhibition under setting [1] is 23.3%.

As to `CCOc1ccccc1-n1c(O)c(C=Nc2c(C)n(C)n(-c3ccccc3)c2=O)c(=O)[nH]c1=O`, the growth inhibition was 100% (active) and the condensed nuclei is 5.62%. Also, under setting [1], the growth inhibition was -85.3%.

On to `C=CCOC(=O)C1=C(C)OC(N)=C(C#N)[C@@]12C(=O)N(CC(N)=O)c1ccccc12`, for which the growth inhibition is 19% (inactive) and the condensed nuclei was found to be 5.52%. Besides, the growth inhibition under setting [1] is -1.1%.

In the case of `CN1CC[C@@]23CCCC[C@@H]2[C@@H]1Cc1ccc(O)cc13`, the growth inhibition is -3.31% (inactive) and the condensed nuclei was found to be 4.84%. Besides, under setting [1], the growth inhibition was -18.2%.

For `c1ccc2c(c1)[nH]c1cnccc12`, the growth inhibition was 36.4% (inactive) and the condensed nuclei worked out at 3.43%. Further, the growth inhibition under setting [1] was 17.6%.

As for `CCCCCCn1c(O)c(C=Nc2c(C)n(C)n(-c3ccccc3)c2=O)c(=O)[nH]c1=O`, the growth inhibition is -5.94% (inactive) and the condensed nuclei stood at 3.03%. Moreover, the growth inhibition under setting [1] is -9.79%.

`Cc1c(N=Cc2c(O)n(CCc3ccccc3)c(=O)[nH]c2=O)c(=O)n(-c2ccccc2)n1C`: the growth inhibition was 23.4% (inactive) and the condensed nuclei came to 7.53%. Moreover, the growth inhibition under setting [1] is 16.4%.

Take `Cn1c(O)c(C=NC2CCN(Cc3ccccc3)CC2)c(=O)n(C)c1=O`: the growth inhibition was 26.8% (inactive) and the condensed nuclei stood at 6.67%. Also, the growth inhibition under setting [1] amounted to 3.87%.

On to `C/C(Cl)=C/CC1(CN2CCCC2=O)C(=O)NC(=O)NC1=O`, for which the growth inhibition was -10.6% (inactive) and the condensed nuclei came to 2.87%. The growth inhibition under setting [1] amounted to -8.34%.

The values are drawn from PubChem BioAssay AID770 (SRMLSC, 2007).
